Experimental data published in article PMC4336329 (PLoS ONE, 2015).
Screen size: about 310,000 compounds; about 14,000 (4.5%) showed an effect of 50% or more. Effects have a minus sign here. Shown is part of a subset that was picked to be rich in strong results.

These compounds were tested against human ether-à-go-go-related gene (hERG) potassium channel (human, UniProt Q12809) (assay: primary screen, population patch clamp on CHO cells stably expressing hERG; higher = less effect of the substance).
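Also: peak tail current of the secondary pulse compared with the same well before compound.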

human ether-à-go-go-related gene (hERG) potassium channel, sequence (Q12809 whole entry, looked up): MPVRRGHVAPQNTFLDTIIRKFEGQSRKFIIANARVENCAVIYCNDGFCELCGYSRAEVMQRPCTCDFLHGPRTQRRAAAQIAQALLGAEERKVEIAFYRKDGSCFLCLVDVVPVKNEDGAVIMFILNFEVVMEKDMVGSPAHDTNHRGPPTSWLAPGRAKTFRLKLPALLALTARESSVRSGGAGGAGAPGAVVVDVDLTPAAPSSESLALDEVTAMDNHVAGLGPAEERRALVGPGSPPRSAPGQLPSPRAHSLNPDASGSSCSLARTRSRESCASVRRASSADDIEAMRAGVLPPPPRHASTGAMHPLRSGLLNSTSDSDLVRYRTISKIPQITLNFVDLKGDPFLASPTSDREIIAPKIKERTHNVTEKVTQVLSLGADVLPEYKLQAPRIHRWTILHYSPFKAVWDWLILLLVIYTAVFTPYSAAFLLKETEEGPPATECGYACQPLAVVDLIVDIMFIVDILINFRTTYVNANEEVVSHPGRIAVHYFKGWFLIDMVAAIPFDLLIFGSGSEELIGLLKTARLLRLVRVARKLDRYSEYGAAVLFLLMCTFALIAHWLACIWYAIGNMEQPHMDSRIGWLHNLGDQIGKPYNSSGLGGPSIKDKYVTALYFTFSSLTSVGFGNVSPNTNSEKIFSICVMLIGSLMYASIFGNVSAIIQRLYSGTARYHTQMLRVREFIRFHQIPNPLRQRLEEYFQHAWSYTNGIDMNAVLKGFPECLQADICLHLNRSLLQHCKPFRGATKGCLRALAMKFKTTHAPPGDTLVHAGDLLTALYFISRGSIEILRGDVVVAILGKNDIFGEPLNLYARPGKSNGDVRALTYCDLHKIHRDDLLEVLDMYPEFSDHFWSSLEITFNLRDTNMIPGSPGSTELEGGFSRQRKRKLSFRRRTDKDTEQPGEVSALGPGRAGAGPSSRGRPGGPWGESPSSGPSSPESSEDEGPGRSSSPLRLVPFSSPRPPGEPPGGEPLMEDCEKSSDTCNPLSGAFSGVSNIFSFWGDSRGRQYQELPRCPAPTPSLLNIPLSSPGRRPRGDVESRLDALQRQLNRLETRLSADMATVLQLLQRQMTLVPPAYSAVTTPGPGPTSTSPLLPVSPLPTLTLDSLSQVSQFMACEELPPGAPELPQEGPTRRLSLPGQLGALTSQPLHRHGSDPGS

SMILES	hERG current change (%, negative = inhibition) at 10uM
CN(CC(=O)Nc1ccccc1Cl)C(=O)CSc1nnc(-c2ccco2)o1	-7.79%
CCOC(=O)N1CCC(N2Cc3cccc(C(=O)Nc4ccccc4OC)c3C2=O)CC1	-79.2%
N#Cc1cccc(C(c2nnnn2C2CCCC2)N2CCC(Cc3ccccc3)CC2)c1 (stereo not drawn)	8.5%
OC1(c2ccccc2)CN(c2ccccc2)C2=[N+]1CCS2.[Br-] (stereo not drawn)	-28.1%
O=C(c1ccccc1)c1ccccn1	2.58%
COc1ccc(Nc2ncnc3c2c(C)c(C)n3CCCN(C)C)cc1	-32.7%
COc1cccc(NC(=O)N(CCN(C)C)C(C)c2cccnc2)c1 (stereo not drawn)	-20.7%
COc1ccc(/C=C/C(=O)Nc2ccccc2C(F)(F)F)cc1OC	-4.62%
O=C(NCc1ccccc1)C1CCN(S(=O)(=O)c2ccc(Cl)cc2)CC1	3.16%
COCc1nc2ccccc2n1Cc1cccc(C)c1	-12.8%
Cc1ccc(-c2nn3c(C)nnc3c3ccccc23)cc1S(=O)(=O)NCc1ccco1	-33.3%
COc1cc(OC)c(C(=O)NNC(=S)NC2CCCCC2)cc1OC	16.6%
O=C(NCCCN1CCCC1=O)c1ccc(OC(F)(F)F)cc1	-0.372%
CCCCOc1ccc(NC(=O)C(=O)NCCC2=CCCCC2)cc1	2.25%
Cc1ccc(CNc2ccc3c(c2)nc(C)n3C)cc1	-21.9%
CSc1ccc(/C=C/C(=O)c2ccc(NC(C)=O)cc2)cc1	12.6%
COCC1CCN(Cc2cn[nH]c2-c2ccc(OC)c(F)c2)C1 (stereo not drawn)	-4.22%
O=C(Nc1ccc(Cl)cc1C(=O)NCC1CCCO1)c1ccc(Cl)cc1Cl (stereo not drawn)	-10.2%
COc1ccc(C(=O)Nc2ccc([N+](=O)[O-])cn2)cc1OC	-22.6%
CCN(CC(=O)NCc1cccs1)C(=O)c1ccccc1F	9.12%
CC(C(=O)N1CCOCC1)N1C(=O)c2cccc3cccc(c23)C1=O (stereo not drawn)	16.6%
COc1ccc(CNS(=O)(=O)c2cc(-c3cc(C)no3)ccc2C(C)C)cc1	-14.9%

SMILES	hERG current change (%, negative = inhibition) at 10uM
CN=c1scc(-c2ccccc2F)n1/N=C(\C)c1cccnc1	-28.9%
O=C(N1CCCCC1)N1CCN(S(=O)(=O)c2cccc([N+](=O)[O-])c2)CC1	-15.8%
COCCNc1nc(-c2ccccc2)nc2ccccc12.Cl	-32.5%
N#CCCn1cc(C(=O)Nc2ccc([N+](=O)[O-])cc2)c(-c2ccccc2)n1	-80.1%
CC(C)N(Cc1ccccc1)C(=O)C1CCCN(c2ncnc3c2nc2n3CCCCC2)C1 (stereo not drawn)	-44.3%
CC(C)CC[n+]1ccccc1/C=C/c1ccc(N(C)C)cc1.[I-]	-71.3%
CC1CC(OC(=O)c2ccccc2)CC(C)N1C.Cl (stereo not drawn)	-5.09%
Cc1cc(Cl)ccc1NC(=O)CN1C(=O)NC2(CCCc3ccccc32)C1=O (stereo not drawn)	-1.38%
Cc1[nH]c2c(C(F)(F)F)cccc2c1CCN.Cl	-1.49%
CCOCCCNC(=O)CN1N=C(c2ccc(C)cc2)CCC1=O	-73.9%
O=C(O)CCCC(=O)N1N=C(c2ccco2)CC1c1ccco1 (stereo not drawn)	9.6%
Cc1cc(C)n2nc(SCC(=O)NC(=O)c3ccccc3Cl)nc2n1	0.516%
CC(C)(C)n1nnnc1C(c1ccc(Cl)cc1)N1CCSCC1 (stereo not drawn)	-0.553%
COc1cc(C(=O)OC(C)CN2C(C)CCCC2C)cc(OC)c1OC.Cl (stereo not drawn)	-50.2%
Cc1ccnc(NC(=O)CN(C)S(=O)(=O)c2cccc3nsnc23)c1	7.8%
COc1ccccc1N1CCN(c2cc(C)nc3nc(C)nn23)CC1	-57.6%
CC(=O)N(Cc1cccnc1)Cc1cc2ccccc2[nH]c1=O	3.63%
Cc1cccn2c(=O)c3cc(S(=O)(=O)c4ccccc4)c(=N)n(Cc4cccnc4)c3nc12	-66.1%
O=C(NCCNS(=O)(=O)c1ccccc1)c1ccc([N+](=O)[O-])cc1	-12%
CC(CNC(=O)c1cccs1)c1ccc([N+](=O)[O-])cc1 (stereo not drawn)	4.3%
CC(Oc1ccc(Cl)cc1)C(=O)N(C)CC(=O)Nc1ccc(N2CCOCC2)cc1 (stereo not drawn)	5.8%
Cc1cc(C)c(C#N)c(Nc2ccccc2C)n1	12.4%

SMILES	hERG current change (%, negative = inhibition) at 10uM
CCOC(=O)c1ccc(NC(=S)N2CCCC(C)C2)cc1 (stereo not drawn)	-28.4%
COc1cc(Cl)c(C)cc1NC(=O)CSc1nnc(-c2cccnc2)n1Cc1ccco1	-56.9%
COc1ccc(CNC(=O)CNC(C)c2ccc(F)cc2)cc1.O=C(O)C(=O)O (stereo not drawn)	5.06%
Cc1ccc(S(=O)(=O)N(CCCO)CC(O)CON=C2c3ccccc3-c3ccccc32)cc1 (stereo not drawn)	14.4%
COc1cc(N/C(N)=N/c2nc(C)cc(C)n2)c(OC)cc1Cl	-56.7%
COP(=O)(OC)C(Nc1ccccn1)c1ccccc1 (stereo not drawn)	26.6%
CC(C)c1c(C(=O)N/N=C/c2ccsc2)nnn1-c1nonc1N	23.8%
CC1(C)c2[nH]c3ccccc3c2C[C@H]2C(=O)N(N)CC(=O)N21.Cl	19%
CCCCN(CC)Cc1ccc(CNC(=S)Nc2c(C)cc(C)cc2C)o1	-54.8%
Cc1ccc(NC(=O)/C=N/OCC(=O)NCc2ccccc2Cl)cc1	2.92%
COc1ccc2cc(C(=O)C3CCCN(C(=O)c4ccnn4C)C3)ccc2c1 (stereo not drawn)	-41.1%
CC(C)c1nc(-c2ccc([N+](=O)[O-])cc2)cs1	1.87%
O=C(COc1ccccc1)NC1CCSC1=O (stereo not drawn)	-72.9%
CCCC(c1nnnn1Cc1ccc(F)cc1)N1CCN(C2CCCCC2)CC1.Cl (stereo not drawn)	-62.4%
O=C(CSc1nc2c(sc3ccccc32)c(=O)n1CCO)NCc1ccco1	-18.2%
CC(C)(C)OC(=O)N1CCC(CNC(=O)c2cccs2)CC1	10.9%
CCCN(Cc1ccco1)S(=O)(=O)c1ccc(OC)c(OC)c1	0.00658%
O=C(CSc1nc2ccccc2n1Cc1ccccc1)N/N=C/c1ccccc1C(=O)O	-0.979%
CC(=O)Nc1ccc(NC(=O)CSc2ccc3nnc(-c4cccnc4)n3n2)cc1	2.95%
Cc1cc(Cl)cc(C)c1OCCCCCn1ccnc1	-28.1%
Cn1ncc(Br)c1NC(=O)Nc1ccc(OC(F)(F)F)cc1	8.82%
O=C(COC(=O)c1ccccc1N1C(=O)C2C3CCC(C3)C2C1=O)c1ccccc1 (stereo not drawn)	1.28%

SMILES	hERG current change (%, negative = inhibition) at 10uM
Cc1ccc(C(=O)N2CCc3ccccc32)cc1	-7.42%
CCCCC(=O)NC(Nc1cc(C)ccn1)(C(=O)OCC)C(F)(F)F (stereo not drawn)	2.5%
O=C(NNc1ncccc1-n1cccc1)c1ccc(Cl)cc1	-15.4%
CCN(c1ccccc1)S(=O)(=O)c1cccc(C(=O)NCC(c2cccs2)N2CCOCC2)c1 (stereo not drawn)	-18.7%
CCC(=O)c1ccc(OCC(O)CNCCc2ccc(Cl)cc2)cc1 (stereo not drawn)	-72.1%
COc1ccc(CNC(=O)CN(Cc2ccc(Cl)cc2)S(=O)(=O)c2ccccc2)cc1	-12.5%
CCC(C)(C)n1nnnc1C(C(C)C)N1CCN(C(=O)c2ccco2)CC1 (stereo not drawn)	-29.7%
COc1ccccc1C1CCN(Cc2c(C)[nH]c3ccccc23)CC1	-64.4%
CCSC(C)CC1C/C(=N/O)c2c(CC)noc2C1 (stereo not drawn)	-24.2%
CCOC(=O)C(C(=O)Nc1cccc(C)c1)C1CCCCC1 (stereo not drawn)	-6.99%
O=C(NCc1n[nH]c(=O)c2ccccc12)C1CC(=O)N(c2ccccc2)C1 (stereo not drawn)	-1.81%
Cc1onc(C(=O)NCc2cccs2)c1[N+](=O)[O-]	9.7%
COCCNC(=O)C(=O)NNC(=O)CCc1ccccc1	8.78%
CCc1ccc(OCC(=O)N/N=C(\C)c2ccc3c(c2)OCCO3)cc1	-21.5%
CCOc1ccc(S(=O)(=O)N2CCC(C(=O)NCc3ccco3)CC2)cc1	-53%
Cc1ccc(CN2CCN(Cc3cn[nH]c3-c3ccccc3)CC2CCO)o1 (stereo not drawn)	-12.7%
O=C(Nc1ccccc1)N(Cc1ccc(Cl)cc1)CC(O)C(F)(F)F (stereo not drawn)	8.33%
O=C(O)CC(NC(=O)C(c1ccccc1)c1ccccc1)c1cccc([N+](=O)[O-])c1 (stereo not drawn)	2.05%
COC(=O)c1cc(S(=O)(=O)NCC2CCN(Cc3ccc(Cl)cc3)CC2)cn1C	-17%
Cc1cccc(/C=N/NC(=O)c2cccc(NC(=O)c3ccccc3)c2)n1	0.172%
O=C1CCc2cc(S(=O)(=O)N3CCC(C(=O)NCc4ccccc4Cl)CC3)ccc2N1	4.83%
